Here are results for 46 sequences from the supplement of paper PMC11417369.

In all, about 25,000 sequences were measured (“ln(normalized median fluorescence intensity)”: median about 6.7, highest 2% from about 10 on). This excerpt belongs to a sample that is enriched for the highest values.

For this test, the system named is PfHDP1 homeodomain (GST-tagged). Nature of the test: gcPBM binding intensity (ln(normalized median fluorescence intensity)); higher = stronger DNA binding. In a few lines:
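The binding buffer was 1× PBS containing 1% milk, 0.2 mg/ml BSA, 0.5% salmon testes DNA and 0.03% Triton X-100. In it, GST-tagged P. falciparum DNA-binding domains expressed in E. coli were applied for 1 h to an Agilent 4 × 180k array of primer-extended double-stranded 36-bp intergenic genomic probes plus negative controls. Binding intensity, read with Alexa488 anti-GST antibody and a 488 nm scan, is the highest Masliner-normalised natural-log median intensity across replicate spots of either probe orientation.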
Consider “TGTTTTTAAAAATATACACACACAGATATTATATAT [CACACA_site8162]”, for which the “gcPBM binding intensity (ln)” value amounted to 6.73.

For “ACATAAATAAATTAATGTACATATATATTTGTATAT [XGTACX_site3160]”, the “gcPBM binding intensity (ln)” value came out at 6.32.

Turning to “AATATATATATGTGTACACATCCAAAATAGGCATAC [CACACA_site5705]”, the “gcPBM binding intensity (ln)” value worked out at 7.59.

“ATTCTATTCTCCTTCACACACAAAAATATTTCATCA [CACACA_site2360]”: the “gcPBM binding intensity (ln)” value was determined as 6.98.

As for “TTTTTTTTTTTTTTTTGTACTCATATCTACTATCAT [XGTACX_site274]”, the “gcPBM binding intensity (ln)” value was determined as 6.44.

With “ATATAATATATATATTGTACATATATTTATAAGCAT [XGTACX_site3726]”, the “gcPBM binding intensity (ln)” value was found to be 6.5.

In the case of “AATATACGAAATTGTGCACACATATATTTATGTATG [CACACA_site1510]”, the “gcPBM binding intensity (ln)” value was found to be 10.8.

In the case of “CATTTGCACACGCACACACACATAAAAAGAAAAATA [CACACA_site6297]”, the “gcPBM binding intensity (ln)” value amounted to 10.8.

With “CCTATTTATATATACACACACATATATAAATAAATA [CACACA_site2991]”, the “gcPBM binding intensity (ln)” value amounted to 6.95.

Consider TATATATATATAATAGTGCATAAATAAATATATAAA, for which the “gcPBM binding intensity (ln)” value came out at 9.

With “GTATTATTATTATGCACACAAAAATATTTATACATA [CACACA_site3656]”, the “gcPBM binding intensity (ln)” value worked out at 10.9.

Take “TCCTTATATTTGCACACACACACAAGAAAATGAAAA [CACACA_site6613]”: the “gcPBM binding intensity (ln)” value came out at 11.

Consider “AAAGAATACAAAATTGCACACATATTGTGAAAATGT [CACACA_site9327]”, for which the “gcPBM binding intensity (ln)” value was 9.59.

“TATAACAAGTTATAAAGTACAAATGTTGAATTTTAT [XGTACX_site4673]”: the “gcPBM binding intensity (ln)” value stood at 6.07.

TTAATATATTATCTGGTGCATAAACACGTTATACCT: the “gcPBM binding intensity (ln)” value was 10.6.

On to “TATCATTGTTCATGCTTGCACTTTTGTTACTGTTCC [GTGCAC_site9425]”, for which the “gcPBM binding intensity (ln)” value came to 6.75.

In the case of “AATTATAAATCTTGCACACAAAAAAAATAATAAAAA [CACACA_site2434]”, the “gcPBM binding intensity (ln)” value came to 8.67.

“TATTTATTGTGACACTTTTATTATTTTATGATAAAA [CACACA_negctrl_site37]”: the “gcPBM binding intensity (ln)” value stood at 6.6.

As to “GAATAAATTAAAAATGCACACTTTGATGGGTACATT [CACACA_site5220]”, the “gcPBM binding intensity (ln)” value was determined as 8.68.

Regarding TTGTTGTGTATTATCGTGCACATAATATAAAAGATT, the “gcPBM binding intensity (ln)” value worked out at 10.5.

For “TAAATTATAAATTGCACACATATTTTTATATTTATA [CACACA_site2976]”, the “gcPBM binding intensity (ln)” value came out at 10.2.

With “TTTAATAATTATTAAAGTACAAAATAAATATTGAAT [XGTACX_site7538]”, the “gcPBM binding intensity (ln)” value was determined as 6.7.

In the case of “ATTAAATGCAGTTCGGTGCATTAAGGTTATGATGAA [GTGCAC_site9883]”, the “gcPBM binding intensity (ln)” value amounted to 10.7.

With “TTAATGTTATATGTGTGTACATATAAGTTTAGTAAA [XGTACX_site4651]”, the “gcPBM binding intensity (ln)” value was 6.53.

Consider “AGAGAGATGACAAAAAGATGAATAACGTTAAGGGAT [XGTACX_negctrl_site120]”, for which the “gcPBM binding intensity (ln)” value stood at 7.4.

Take “TGTATAATATTTGGTGCACACAAATTAACAACTGTT [CACACA_site9245]”: the “gcPBM binding intensity (ln)” value stood at 10.6.

As to “ATTTTATGAAATGTTGCACACAAAAAACAACATGTT [CACACA_site8408]”, the “gcPBM binding intensity (ln)” value is 9.69.

Regarding “AAAAAAAAAAAAAACACACACATATAATATATTTAA [CACACA_site1337]”, the “gcPBM binding intensity (ln)” value was found to be 6.35.

As to “TTTTTAGTTAATTAAACACACAAAAAAAAAAATAAA [CACACA_site3930]”, the “gcPBM binding intensity (ln)” value came to 6.4.

Take “TAAGTGCATGAGATATGTACATATATAAAATATATA [XGTACX_site3294]”: the “gcPBM binding intensity (ln)” value worked out at 9.2.

Regarding “CGTAATAAAAACAAATGTACATGACCTGGACAGGTT [XGTACX_site6560]”, the “gcPBM binding intensity (ln)” value was 6.4.

Turning to “ATATACTTATATATTGCACACATCTAATATTTTGAA [CACACA_site3165]”, the “gcPBM binding intensity (ln)” value stood at 10.5.

For “TACATATAAACAATAACACACACCTAGGTACATGGA [CACACA_site8178]”, the “gcPBM binding intensity (ln)” value was found to be 6.49.

“AAAAAAAATTAATTAGTGCAAAATATATACAAAATA [GTGCAC_site9762]”: the “gcPBM binding intensity (ln)” value turned out to be 10.4.

Consider TATATGTATGTTTGTGTGCACACATAAATATTATAT, for which the “gcPBM binding intensity (ln)” value stood at 10.5.

On to “ATTGTATCTGTATATGCACACAATATCTGTACTTCT [CACACA_site5445]”, for which the “gcPBM binding intensity (ln)” value is 10.1.

As to “TTATATTTATAAAATTGTATACCCCTTCTAACTTTC [CACACA_negctrl_site250]”, the “gcPBM binding intensity (ln)” value is 6.7.

Regarding “TATACATATGAAAATACACACATACATACAGATATA [CACACA_site5002]”, the “gcPBM binding intensity (ln)” value turned out to be 6.64.

Regarding “TCCTTAAAATATGGTTGTACGTACATCCTAGGTGTT [XGTACX_site7068]”, the “gcPBM binding intensity (ln)” value stood at 6.52.

For the sequence ATAATGAACAAAGTAGTGCACTTTCCTTATCTTTTC, the “gcPBM binding intensity (ln)” value turned out to be 10.7.

As for “ATATCTTATAATACGGTGCACTTGACATGAACAACT [GTGCAC_site9987]”, the “gcPBM binding intensity (ln)” value came to 10.3.

“CTCTTGTCATTTTGCACACACACATGTATAGGTTAT [CACACA_site3057]”: the “gcPBM binding intensity (ln)” value came out at 11.1.

“TTGCAAATATATGGTTGTACTCAAAAAAAAAAAAAA [XGTACX_site6975]”: the “gcPBM binding intensity (ln)” value is 6.47.

Consider “TATATATATATGTGCACACATAATAAAAAAAAAAAT [CACACA_site3831]”, for which the “gcPBM binding intensity (ln)” value came out at 9.99.

As for “ATTTTATTTATATACACACACATATATATATTATAT [CACACA_site822]”, the “gcPBM binding intensity (ln)” value was determined as 7.09.

In the case of “TATTTCAAATGTTATGTGCACATATTAATCCTACTT [GTGCAC_site9738]”, the “gcPBM binding intensity (ln)” value was 10.7.
